Bioassay records from PubChem.
Most compounds without a hit are left out; they make up all but 2.4% or so of the library.
D2 PAM-1: human D2 receptor positive allosteric modulation | P14416 | DiscoveRx D2 beta-arrestin cells, luminescence, 90 min; 100% = 57 uM dopamine signal | potentiation, % (no concentration beside the values) | 360,000 compounds, 0.23% hits; in the data active = potentiation above about 50%; inconclusive = mostly about 30% to 49%
Target sequence (P14416 whole entry, looked up): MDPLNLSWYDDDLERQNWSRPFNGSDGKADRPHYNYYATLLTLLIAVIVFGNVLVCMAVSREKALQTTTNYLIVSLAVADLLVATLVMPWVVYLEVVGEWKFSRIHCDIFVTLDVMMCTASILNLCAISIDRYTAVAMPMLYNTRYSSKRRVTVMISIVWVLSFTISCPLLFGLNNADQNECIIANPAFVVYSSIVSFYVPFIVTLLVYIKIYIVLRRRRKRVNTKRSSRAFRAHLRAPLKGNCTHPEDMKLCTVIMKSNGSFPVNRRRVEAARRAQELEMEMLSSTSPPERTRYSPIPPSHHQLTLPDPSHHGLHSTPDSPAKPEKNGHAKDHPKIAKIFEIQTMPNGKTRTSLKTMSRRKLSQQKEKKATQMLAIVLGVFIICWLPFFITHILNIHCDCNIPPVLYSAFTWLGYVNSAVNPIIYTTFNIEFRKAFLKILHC
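PathHunter D2 cells, attached overnight at 37 deg C, received compound in DMSO plus dopamine at EC20 (50 nM final) for 90 min at 37 deg C. Beta-arrestin recruitment was read as luminescence after 1 h with detection reagent at ambient temperature.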
D2 antag: antagonists of human D2 dopamine receptor. P14416. HEK293 TREx D2 cells, calcium flux, dopamine EC80. inhibition, % at 10 µM. 340,000 compounds, 2% hits. AID 485344; in the data active = inhibition above about 30%; inactive = below that, where a call was filed; also: 0% is about no effect
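HEK293 T-REx D2 cells, tet-induced, calcium dye no-wash. Cpd pintool add, 180 s kinetic, then EC80 DA, 180 s kinetic. Ca flux read.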
D2 PAM-2: D2 dopamine receptor (human) potentiation | P14416 | HEK293 T-REx D2, calcium flux, EC20 dopamine potentiation | potentiation, % at 10 µM | 340,000 compounds, 0.34% hits | AID 485347;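 active = potentiation over 3 SD above the plate norm, cut at about 30% in these data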; also: 0% is about no effect
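Tetracycline-induced Hek293 Trex D2 cells, force-coupled to calcium, loaded with no-wash calcium dye. Compound added with 180 s kinetic read for agonism, then EC20 dopamine and a further 180 s read for potentiation.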
D2 ag-1: activates the human D2 dopamine receptor. P14416. DiscoveRx PathHunter D2 beta-arrestin, luminescence, 90 min; 100% = 57 uM dopamine signal. activation, % (concentration not given with the values). 360,000 compounds, 0.084% hits; in the data active = activation above about 40%; inconclusive = between about 15% and that limit
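DiscoveRx PathHunter D2 beta-arrestin cells (2,100/well) attached overnight, then compound-stimulated 90 min at 37 C in HBSS/10 mM HEPES/0.1% Tween-20 buffer; beta-galactosidase complementation read by luminescence after 1 h at ambient temperature. Dopamine 57 uM final (EC100) as control.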
D2 ag-2: agonists of human D2 dopamine receptor; HEK293 T-REx D2 cells, calcium flux agonist mode; activation, % at 2 µM; 340,000 compounds, 0.53% hits; AID 485358;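 active = activation over 3 SD above normal in the single-dose calcium agonist read, cut at about 30% in these data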; also: 0% is about no effect
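HEK293 Trex D2 cells, tetracycline-induced, o/n 30 C 5% CO2; no-wash Ca dye, RT 30–90 min; 10-cycle baseline, 23 nl cpd added, kinetic Ca read 180 s; agonist hits = positive Ca response.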
An asterisk follows results filed as active; ? = inconclusive; . = not tested or not shown.

SMILES	D2 PAM-1	D2 antag	D2 PAM-2	D2 ag-1	D2 ag-2
Oc1sc(C=Nc2ccccc2)c2ccccc12	24	-11	-2	6	36*
COc1ccc(C2Nc3ccccc3C(=O)N2Cc2ccccc2)cc1CN1CCOCC1 (stereo unspecified)	-7	-3	4	-3	0
Cc1ccc(NC(=O)CCNC(=O)c2ccco2)cc1Cl	-5	36*	-1	-4	0
COC(=O)CC(NS(=O)(=O)c1cccs1)c1ccccc1Cl (stereo unspecified)	-5	35*	-4	-5	0
Cc1ccc(S(=O)(=O)N2CCOCC2)cc1NC(=O)CSc1ncccn1	3	9	-13	-2	2
CCCc1ccc(OCC(O)CN2CCc3ccccc3C2)cc1 (stereo unspecified)	-83	.	.	1	.
COc1cc2oc3cc(C#Cc4ccc(N)cc4)ccc3c(=O)c2cc1OC	-3	.	.	-1	.
O=C(CN1CCN(c2ccccc2)CC1)N1CCc2[nH]c3ccccc3c2C1	-26	11	-18	2	36*
COc1ccccc1C(=O)NCCC(=O)NCCOc1ccccc1	-3	-10	-1	-2	0
COc1ccccc1N1CCN(C2CCN(C(=O)COc3cccc(C)c3)CC2)CC1	-40	69*	-13	0	0
CCCCC(=O)N(C)c1c(CC)nc2c(OCC(=O)C(C)(C)C)cccn12	-6	.	.	2	.
O=C(COc1cc2oc(=O)c3c(c2cc1Cl)CCC3)NCCCN1CCCC1=O	-18	11	0	-2	1
c1ccc2c(c1)nnn2-c1ncnc2sc3c(c12)CCCC3	-7	31*	11	0	1
CC(=O)N1CCCc2cc(S(=O)(=O)NC(C(=O)NCc3ccc(C)cc3)C(C)C)ccc21 (stereo unspecified)	-8	-4	46*	-3	1
Cc1ccc(CN2CCN(CC3CC4C=CC3C4)CC2)cc1 (stereo unspecified)	-32	65*	-26	-2	0
Cc1cc2nc(CCN(C(=S)NCC3CCCO3)C3CCCC3)[nH]c2cc1C (stereo unspecified)	-8	31*	-4	-18	0
N/C(=N\OC(=O)c1ccccc1Cl)c1ccc(Cl)cc1	26	.	.	?	.
COc1ccc(N2CCN(C(=O)CCS(=O)(=O)c3ccc(OC)cc3)CC2)cc1	-4	-10	32*	0	0
CCC(Oc1ccccc1)C(=O)Nc1ccc(O)c(-c2nc3cc(C)ccc3o2)c1 (stereo unspecified)	.	.	7	.	2
COc1ccc(-c2ccc(C(=O)Nc3ccc4c(c3)OCO4)c3occc23)c(C)c1	-10	.	.	6	.
COc1ccc(-c2cn3nc(N4CCCC(C(=O)NCc5ccccc5OC)C4)sc3n2)cc1 (stereo unspecified)	.	.	-11	.	0
CC(=O)Nc1ccc(NC(=O)CSc2nnc(NC(=O)Cc3ccc(F)cc3)s2)cc1	-6	34*	-21	-2	0
CCCn1c2ccccc2c2cnn(CC(=O)NCCc3ccc(OCC)c(OCC)c3)c(=O)c21	.	.	-20	.	-1
Cc1ccc(NC(=O)CCN2C(=O)c3ccccc3C2=O)c(C)c1	-9	.	.	-2	.
CCN(CCCc1ccccc1)CCCc1ccccc1	-32	83*	-31	-9	2
SMILES	D2 PAM-1	D2 antag	D2 PAM-2	D2 ag-1	D2 ag-2
COCCNCCCOc1ccc(Br)cc1Cl	-39	33*	-28	-1	0
O=C(O)CCCCCCCCc1cn(Cc2ccc(C(=O)c3ccccc3)cc2)nn1	3	42*	3	1	0
COc1cc(C(=O)Nc2nc(C)c(Cc3ccc4c(c3)OCO4)s2)cc(OC)c1OC	-6	40*	-11	-3	0
COc1ccccc1N1CCN(C(=O)c2coc(=O)c(Br)c2)CC1	-17	43*	-15	-2	1
CC(O)CNCCCOc1cccc(C(F)(F)F)c1 (stereo unspecified)	-17	34*	-26	-1	-1
O=C1Cc2cc(S(=O)(=O)NCc3ccccc3Cl)cc3c2N1CCC3	-3	11	34*	-2	0
CCc1ccc(C(=O)NCc2cnn(C)c2)s1	-3	1	-5	-2	1
COc1ccccc1C(=O)Nc1cc(Cl)ccc1O	-6	4	-4	1	1
C#CCOCCOCCOCCNc1nc(N2CCN(C(=O)[C@H](CCCN=C(N)N)n3cc(C(N)[C@@H](C)CC)nn3)CC2)nc(N2CCN(C(=O)[C@H](CCCCN)n3cc([C@@H](N)CC(N)=O)nn3)CC2)n1 (stereo partly specified)	-10	.	.	-9	.
CC(=O)Oc1ccc(N(c2ccccc2)S(=O)(=O)c2ccc(C)cc2)cc1	-4	-16	39*	-3	2
CC(=O)CCc1ccc(OCCCCN2CCC(Cc3ccccc3)CC2)cc1	-7	54*	-26	-1	0
CCOC(=O)c1cnn(CCOC(=O)c2ccc(F)cc2)c1NC(=O)c1ccc(F)cc1	3	-5	-1	1	0
Cc1[nH]c2ccccc2c1C(=O)CN1CCN(C/C=C/c2ccccc2)CC1	-44	80*	-30	-6	0
O=S1(=O)CC(O)C(NCc2ccco2)C1 (stereo unspecified)	-11	34*	-6	0	1
CNCc1c(OCc2ccccc2)ccc2ccccc12	-10	79*	-10	-3	0
COc1ccc(N(C(=O)CNC(=O)c2ccco2)C(C(=O)NCC2CCCO2)c2ccccc2)cc1 (stereo unspecified)	-8	-2	-2	-4	0
COC(=O)c1c(C)[nH]c(C(=O)C(C)Sc2nnc(-c3cc(OC)c(OC)c(OC)c3)o2)c1C (stereo unspecified)	-9	32*	5	-1	-1
Cc1ccc(C)c(N2CCN(CCCNC(=O)Cn3cccc3C(=O)c3ccccc3)CC2)c1	-26	41*	-46	-2	0
O=c1c2sc3ccccc3c2n(Cc2ccccc2)c(=O)n1CCc1ccccc1	.	.	25	.	0
Nc1ccc(CSc2ccc(Cl)cc2)c(Cl)c1	-2	.	.	-6	.
CCCn1c(SCC(=O)c2ccc3c(c2)OCCO3)n[nH]c1=O	-19	-16	-4	1	3
Cc1sc2nc(C3CC3)nc(SCC(=O)NCc3ccco3)c2c1C	-15	8	11	6	0
CCCCN(CC)CCNC(=O)c1cc2c(-c3ccccc3F)nn(C)c2s1	8	-28	-4	44*	1
Cc1nc2ccc(C(=O)Nc3cccc(OCC(=O)N(C)C)c3)cn2c1N(C)CC1CCCCC1	1	.	.	5	.
COc1ccc(OC)c(CN2CCN(C(=O)c3ccc(F)cc3)CC2)c1	-27	41*	4	-4	1
O=[N+]([O-])c1ccc(/C=N/NS(=O)(=O)c2ccc(Cl)cc2)o1	3	45*	3	-6	1
Cc1ccccc1-c1nnc(CN2CCN(c3ccccn3)CC2)o1	.	.	-19	.	.
C#Cc1ccc(NC(=O)C2(C)CCN2C(=O)c2cc(C)n(C)n2)cc1 (stereo unspecified)	-4	.	.	9	.
CCCCn1c(O)c2n(c1=O)Cc1ccccc1N=C2c1ccc(C)cc1	0	.	.	4	.
